Compound activity: PubChem BioAssay, Sanford-Burnham Center for Chemical Genomics
CF NFkB inh: inhibitors of PAF-induced NF-kB signaling, primary screen, cell-based, GFP fluorescence, uHTS | KKLEB NF-kB-GFP reporter, GFP fluorescence overnight | inhibition, % at 5 µM | 360,000 compounds, 0.86% hits | AID 588850, 2011;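 active means at least 50% inhibition at 5 µM, scaled per plate between neutral and stimulator controls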;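 further: PAF is a Pseudomonas aeruginosa culture filtrate used as stimulus; plate controls were PAF-stimulated DMSO wells for no effect and unstimulated DMSO wells for full effect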
TROY signal inh: inhibitors of TROY-driven NF-kB signaling, primary screen, Q293 LMP1-TROYcd cells, NF-kB luciferase, uHTS | 360,000 compounds, 0.98% hits | inhibition, % at 10 µM | AID 1347056, 2019 | Q293 LMP1-TROYcd NF-kB luciferase reporter, 4 h;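 active means compounds whose plate-normalised and pattern-corrected inhibition of the luciferase reporter signal at the single screening dose is 50% or more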
Peg3 promoter: Peg3 promoter-driven luciferase inhibitors, primary screen, cell-based, HeLa, luciferase luminescence. HeLa PEG-Prom luciferase reporter, overnight. inhibition, % at 20 µM. 360,000 compounds, 1.7% hits. AID 588405, 2011;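 active means inhibition of at least 50% at 20 µM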
HIF-2a inh: HIF-2a reporter inhibitors, primary screen, luminescence, 786-0 RCC cells; 786-0 RCC cells HIF-2a reporter, luciferase luminescence, overnight; inhibition, % at 18.8 µM; 360,000 compounds, 0.72% hits;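 active means inhibition of the luminescence signal of 40% or more relative to plate controls, in a single-dose primary screen at 18.75 µM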
TWEAK-Fn14 inh: inhibitors of TWEAK-Fn14 signaling, primary screen, luciferase reporter cells, uHTS | 360,000 compounds, 2% hits | TWEAK-stimulated Fn14 reporter cells, luciferase luminescence, 8 h | AID 1159606, 2016 | inhibition, % at 10 µM; in the data active means inhibition above about 50%
KKLEB cytotox: cytotoxicity in KKLEB CF airway cells, primary screen, cytotoxicity control for CF NF-kB inhibitor project, cell-based, uHTS, fluorescence assay plates. KKLEB CF airway cells viability, ATPlite luminescence, overnight; stronger effect = lower value; cells stimulated with P. aeruginosa culture filtrate. activity change (cytotoxicity), % at 5 µM. 360,000 compounds, 0.36% hits. AID 602141, 2011;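 active means corrected activity change at or below -50% at 5 µM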
* = called active by the depositor. Rows were chosen to be rich in hits. Some 4% of all compounds tested hit in one or more screens of this group.

What do the screens show for `COc1cc(OC)cc(-c2sc3ccc(OC)cc3c2C#CC2(N)CCCCC2)c1`?
CF NFkB inh: 32.8; TROY signal inh: 13.0; Peg3 promoter: 94.9*; HIF-2a inh: 0.5; TWEAK-Fn14 inh: -11.6; KKLEB cytotox: -29.2

Results for CCc1ccccc1NC1Nc2cc(C)nn2S1 (centres undefined) ?
CF NFkB inh: -30.9; TROY signal inh: 6.9; Peg3 promoter: 2.1; HIF-2a inh: -1.3; TWEAK-Fn14 inh: 56.6*; KKLEB cytotox: 19.4

How did N#C/C(=C\c1cccc([N+](=O)[O-])c1)c1nnc2n1CCCCC2 do in these assays?
CF NFkB inh: 19.5; TROY signal inh: 82.3*; Peg3 promoter: 0.9; HIF-2a inh: 32.4; TWEAK-Fn14 inh: 90.6*; KKLEB cytotox: -8.2

How did Cc1cccc(-c2cc3c(N=O)c4ccccc4c-3n[nH]2)c1 do in these assays?
CF NFkB inh: -25.4; TROY signal inh: 38.1; Peg3 promoter: -114.1; HIF-2a inh: -157.0; TWEAK-Fn14 inh: 53.0*; KKLEB cytotox: 4.1

What do the screens show for `N/C(=N\N=C/c1ccc(Br)cc1)N/N=C\c1ccc(Br)cc1`?
CF NFkB inh: -38.3; TROY signal inh: 7.0; Peg3 promoter: 101.5*; HIF-2a inh: -17.1; TWEAK-Fn14 inh: -43.3; KKLEB cytotox: -1.9

What do the screens show for `CC(C)n1ncc2c(C(=O)NCCc3ccc(S(N)(=O)=O)cc3)cc(C3CC3)nc21`?
CF NFkB inh: 10.8; TROY signal inh: -24.3; Peg3 promoter: 4.8; HIF-2a inh: 11.6; TWEAK-Fn14 inh: -14.8; KKLEB cytotox: -4.6

What do the screens show for `Cc1cc(/C(N)=N/OC(=O)c2ccccc2Cl)no1`?
CF NFkB inh: -8.5; TROY signal inh: 21.6; Peg3 promoter: -96.0; HIF-2a inh: -160.2; TWEAK-Fn14 inh: 53.7*; KKLEB cytotox: 6.1

Results for COc1ccc(C=NNc2nc3ccccc3s2)cc1 ?
CF NFkB inh: -2.5; TROY signal inh: 57.4*; Peg3 promoter: -66.3; HIF-2a inh: -3.9; TWEAK-Fn14 inh: 78.1*; KKLEB cytotox: -16.7

What do the screens show for `O=C(CC1C(=O)NCCN1C1CCCC1)NCc1cccc(OC(F)(F)F)c1` (centres undefined)?
CF NFkB inh: 5.8; TROY signal inh: -3.0; Peg3 promoter: 1.0; HIF-2a inh: -4.9; TWEAK-Fn14 inh: 0.9; KKLEB cytotox: -6.8

Results for CC1(C)Cc2ccccc2C(/C(=N\Nc2cccc(Cl)c2)C(N)=O)=N1 ?
CF NFkB inh: 26.7; TROY signal inh: 27.5; Peg3 promoter: 39.8; HIF-2a inh: 21.7; TWEAK-Fn14 inh: 55.6*; KKLEB cytotox: -11.6

What do the screens show for `Cc1ccc(NC(=O)c2cnc(N3CCN(c4ccccn4)CC3)c3ccccc23)c(Br)c1`?
CF NFkB inh: -12.6; TROY signal inh: 68.1*; Peg3 promoter: 89.9*; HIF-2a inh: 19.0; TWEAK-Fn14 inh: 92.8*; KKLEB cytotox: -17.4

What do the screens show for `CC1CN(CC(O)COc2ccc(C#N)cc2)CCN1CC(O)COc1ccc(C#N)cc1` (centres undefined)?
CF NFkB inh: 2.0; TROY signal inh: 20.4; Peg3 promoter: -9.1; HIF-2a inh: 9.2; TWEAK-Fn14 inh: 9.3; KKLEB cytotox: -5.4

What do the screens show for `COc1cc(/C=C(\C#N)c2nc3ccccc3[nH]2)ccc1OC(=O)c1ccco1`?
CF NFkB inh: -48.5; TROY signal inh: -51.8; Peg3 promoter: -97.2; HIF-2a inh: -168.5; TWEAK-Fn14 inh: 22.3; KKLEB cytotox: 3.4

What do the screens show for `COc1ccc(S(=O)(=O)N2CCC(C)CC2)cc1OC`?
CF NFkB inh: 3.3; TROY signal inh: 4.5; Peg3 promoter: 1.9; HIF-2a inh: 16.3; TWEAK-Fn14 inh: 1.0; KKLEB cytotox: 1.6

Results for CC(=O)c1cccc(-c2ccnc3c2CC(C(=O)Nc2ccc(C(C)C)cc2)O3)c1 (centres undefined) ?
CF NFkB inh: -101.4; TROY signal inh: 10.2; Peg3 promoter: 9.2; HIF-2a inh: -41.6; TWEAK-Fn14 inh: -8.0; KKLEB cytotox: 16.7

How did Cc1ccc(S(=O)(=O)N2CCC(C(=O)OC(C)C(=O)NCc3ccccc3)CC2)cc1C (centres undefined) do in these assays?
CF NFkB inh: 3.2; TROY signal inh: -4.1; Peg3 promoter: 1.2; HIF-2a inh: 11.7; TWEAK-Fn14 inh: 10.9; KKLEB cytotox: -7.2

What do the screens show for `Cc1noc(C)c1S(=O)(=O)NCc1ccc(CN(C)C)cc1`?
CF NFkB inh: -37.2; TROY signal inh: -12.6; Peg3 promoter: 7.8; HIF-2a inh: 4.9; TWEAK-Fn14 inh: 10.4; KKLEB cytotox: 6.4

How did CCCC(=O)NC(NC(=S)Nc1c(C)n(C)n(-c2ccccc2)c1=O)C(Cl)(Cl)Cl (centres undefined) do in these assays?
CF NFkB inh: 1.5; Peg3 promoter: 14.2; HIF-2a inh: 13.7; TWEAK-Fn14 inh: 82.3*; KKLEB cytotox: 1.7

How did N#CC(c1ccccc1)c1ccc2c(C(F)(F)F)cc(C(F)(F)F)nc2n1 (centres undefined) do in these assays?
CF NFkB inh: 39.1; TROY signal inh: 59.1*; Peg3 promoter: -42.5; HIF-2a inh: -27.5; TWEAK-Fn14 inh: 53.2*; KKLEB cytotox: -8.6

How did CSc1nnc(NC(=O)c2ccc(S(=O)(=O)N3CCOCC3)cc2)s1 do in these assays?
CF NFkB inh: -15.6; TROY signal inh: -48.3; Peg3 promoter: -84.5; HIF-2a inh: -96.3; TWEAK-Fn14 inh: -9.3; KKLEB cytotox: 4.2

What do the screens show for `O=C(/C=C/c1ccccc1)CCN1CCOCC1`?
CF NFkB inh: 7.2; TROY signal inh: 11.9; Peg3 promoter: 92.1*; HIF-2a inh: -7.7; TWEAK-Fn14 inh: 18.9; KKLEB cytotox: -6.6

What do the screens show for `O=C(Nc1ccc(Cl)c(Cl)c1)c1cccc(S(=O)(=O)NCc2cccnc2)c1`?
CF NFkB inh: 10.8; TROY signal inh: 63.6*; Peg3 promoter: 45.3; HIF-2a inh: -19.1; TWEAK-Fn14 inh: 89.5*; KKLEB cytotox: 4.4

Results for CC1CCN(C(=O)c2ccc(NC3=C(Cl)C(=O)N(Cc4ccccc4)C3=O)cc2)CC1 ?
CF NFkB inh: 12.2; TROY signal inh: 20.4; Peg3 promoter: 40.4; HIF-2a inh: -2.2; TWEAK-Fn14 inh: 9.0; KKLEB cytotox: -3.9

How did Cc1nn(-c2cccc(C(F)(F)F)c2)c(Cl)c1/C=N/Nc1cccc(C(=O)O)c1 do in these assays?
CF NFkB inh: 0.7; TROY signal inh: -52.9; Peg3 promoter: -249.8; HIF-2a inh: -63.3; TWEAK-Fn14 inh: -40.3; KKLEB cytotox: 6.7
